ATXN2 expr inh: Primary qHTS for Inhibitors of ATXN expression | Potency, µM (top dose mostly 57 µM), usual class: inhibitors | HEK-293 ATXN2-luciferase reporter, luminescence, 24 h | 0.72% of 360,000 active | AID 1745845, 2022; note: nearly all actives have a fitted effect of over 55% in size
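qHTS (up to 57 uM final) was run with 24 h compound exposure of reporter cells at 37 °C. Each well was multiplexed: SteadyGlo luminescence measured ATXN2-luciferase expression after a fluorogenic Gly-Phe-AFC viability readout (25 uM final).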
TGFb SMAD3 inh: qHTS for Inhibitors of TGF-b; HepG2 CAGA-GFP TGF-b/SMAD3 reporter, GFP fluorescence, 18 h; TGF-beta stimulated, 500 pg/mL final; Potency, µM (top dose mostly 46.1 µM), actives largely listed as inhibitors; 1.2% of 410,000 active; AID 588855, 2011; note: nearly all actives have a fitted effect of over 65% in size
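First, reporter cells (HEPG2 CAGA-GFP) rested 2 h at 37 degrees C. Next, compounds were pinned in and TGF-beta added to 500 pg/mL final. After 18 h, GFP was imaged per cell and summed per well.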
HepG2 viability: qHTS for Inhibitors of TGF-b: Cytotox Counterscreen | HepG2 CAGA-GFP viability, ATP luminescence, 18 h | 0.76% of 410,000 active | Potency, µM (doses to about 46.1 µM), usual class: cytotoxic | AID 588856, 2011
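CellTiter-Glo luminescence gave cytotoxicity after 18 hours at 37 degrees C. The cells were HepG2 CAGA-GFP in 1% FBS DMEM, stimulated with 500 pg/mL TGF-beta after compound addition. %Activity was normalised to no-cell wells (complete cell-killing) and DMSO (no toxicity), and curves were fitted and classified.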
KB-3-1 tox: qHTS assay for MDR1-selective chemotherapeutics: Primary screen using the parental adenocarcinoma cell KB-3-1. KB-3-1 viability, CellTiter-Glo ATP luminescence, 72 h. Potency, µM (top dose mostly 46.1 µM), actives largely listed as cytotoxic. 1.4% of 400,000 active. AID 1347075, 2019; note: nearly all actives have a fitted effect of over 60% in size
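KB-3-1 parental drug-naive adenocarcinoma cells in DMEM/10% FBS, incubated 72 h at 37 C with pin-transferred compounds across a concentration series. Viability by CellTiter-Glo luminescence; concentration-response curves fitted after normalization.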
KB-V1 MDR tox: qHTS assay for MDR1-selective chemotherapeutics: Primary screen using the drug-selected MDR subline cells KB-V1; Potency, µM (top dose mostly 46.1 µM), actives largely listed as cytotoxic; KB-V1 MDR cells viability, CellTiter-Glo, 72 h; 3.4% of 400,000 active; note: nearly all actives have a fitted effect of over 60% in size
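KB-V1 MDR subline cells in DMEM (phenol-red free, 10% FBS) exposed to compounds in qHTS concentration series for 72 h at 37 degrees C. Viability read by CellTiter-Glo luminescence; concentration-effect curves fitted after normalization and correction.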
S2 tox: Viability Counterscreen for Primary qHTS for Inhibitors of ATXN expression. 0.49% of 400,000 active. Potency, µM (series often up to 56.7 µM), usual class: cytotoxic. S2 cells (HEK-293 line with an ATXN2-luciferase reporter) viability, CellTiter-Fluor protease fluorescence, 24 h; note: nearly all actives have a fitted effect of over 40% in size
A number is an active result; – = inactive; ? = inconclusive; · = no result shown; ! = a repeat was not active. Shown are actives, neighbours in structure and some others; about 5.9% of the full set was active somewhere. Calls come from the whole dose curve; as a rule, active = well fitted curve in the direction sought with a large enough effect; inconclusive = small, poorly fitted or top-dose-only effect, or another doubt; inactive = no such curve, though single readings can be large; an effect the other way counts as inactive or inconclusive.

SMILES | ATXN2 expr inh | TGFb SMAD3 inh | HepG2 viability | KB-3-1 tox | KB-V1 MDR tox | S2 tox
CCC(=O)Nc1ccc(C(=O)OCc2ccccc2Cl)cc1 | – | – | – | – | 14.6µM | ?
c1cncc([C@@H]2CCCCN2)c1 | · | · | · | · | · | –
CC(=NCCN1CCOCC1)c1c(O)n(Cc2ccccc2)c(=O)[nH]c1=O | – | – | – | – | – | –
CCCN(C(=O)c1cc2c(=O)oc3ccccc3c2s1)c1cccc(Cl)c1 | – | ? | – | – | – | –
COc1ccc(-n2nnnc2C(c2ccccc2)N2CCC3(CC2)C(=O)NCN3c2ccccc2)cc1 (stereo unspecified) | – | ? | – | ? | – | ?
CCOP(=O)(OCC)C(C)NC(=O)N(CCCl)N=O (stereo unspecified) | – | · | · | · | · | ·
NC(Cc1ccc(F)cc1)c1csc(Nc2ccccn2)n1 (stereo unspecified) | ? | ? | 25.1µM | – | ? | –
Nc1nc(N)nc(NC2CC2)n1 | – | · | · | · | · | –
Cc1ccc2c(c1)C1CN(C)CCC1N2C(=O)c1ccco1 (stereo unspecified) | – | – | – | – | ? | –
CCN(CC)c1ccc2c(cc1=O)[C@@H](NC)CCc1cc(OC)c(OC)c(OC)c1-2 | – | ? | – | 0.92µM | 6.51µM | ?
CCc1ccc(CNC(=O)c2ccc3c(c2)N=C(C)c2cc(C)ccc2S3)cc1 | – | ? | – | ? | – | ?
CC[n+]1c(-c2ccccc2)c2cc(N)ccc2c2ccc(N)cc21 | 7.08µM! | ? | – | ? | ? | ?
COc1ccccc1-n1c(-c2ccoc2)nc2ccccc2c1=O | – | – | – | – | – | –
C=CC[C@H](CC(=O)N(CCO)Cc1ccccc1)C(=O)NC[C@H](OC(=O)[C@@H](CC=C)CC(=O)OC(C)(C)C)c1ccccc1 | ? | ? | – | ? | ? | 25µM
CCOC(=O)C(O)(c1ccc(N(CC)C(=O)OC)cc1)C(F)(F)F (stereo unspecified) | – | – | – | – | 20.6µM | –
COc1ccc2c(c1)CCc1c(C(=O)Nc3c(C)nn(Cc4ccccc4C)c3C)noc1-2 | – | 13µM | – | – | – | ?
Cn1c(CCCC(=O)O)nc2cc(N(CCCl)CCCl)ccc21 | ? | · | · | · | · | –
CC(=O)c1ccc2c(c1)C1C(Cl)C(Sc3ccccc3[N+](=O)[O-])CC1C(C(=O)O)N2 (stereo unspecified) | – | – | – | – | 10.3µM | ?
COc1cc(C)c(CNCCc2c[nH]c3ccccc23)cc1C | · | ? | 11.2µM | ? | ? | ?
Cn1c(O)c(C(=Nc2ccccc2)SCc2ccccc2Cl)c(=O)n(C)c1=O | – | – | – | 18µM | ? | ?
COc1ccc(CCNCc2ccc(F)cc2)cc1OC | ? | – | – | – | – | –
C[C@H]1CN([C@@H](C)CO)C(=O)c2cccc(NC(=O)c3ccc(-c4nccs4)cc3)c2O[C@@H]1CN(C)C(=O)Nc1cccc2ccccc12 | – | – | – | – | – | –
COP(=O)(/C=C/c1ccccc1)C(O)c1ccc(F)cc1 (stereo unspecified) | – | – | – | – | – | –
C/C1=C\[C@@H](C)C/C=C/[C@H]2[C@@H]3O[C@]3(C)[C@@H](C)[C@H]3[C@H](Cc4c[nH]c5ccccc45)NC(=O)[C@]32C(=O)/C=C/C(=O)[C@@H]1O | ? | 2.82µM | – | – | – | 31.6µM
CC(=O)Nc1cc(-c2ccc(C(=O)NC3CC3)cc2)cn2c(-c3ccc(F)c(Cl)c3)cnc12 | – | ? | – | – | ? | –
SMILES | ATXN2 expr inh | TGFb SMAD3 inh | HepG2 viability | KB-3-1 tox | KB-V1 MDR tox | S2 tox
O=C1CC(c2cccnc2)=NN1c1ccc(Cl)cc1Cl | – | – | – | – | – | –
NC(Cc1ccc(Cl)cc1)c1csc(Nc2ccccn2)n1 (stereo unspecified) | 22.4µM | ? | – | – | – | ?
C=CCn1c(O)c(/C=C2/C=CC=N2)c(=O)[nH]c1=O | · | ? | – | – | ? | ?
CCOc1c(Cl)cc(CNCCc2c[nH]c3ccccc23)cc1OC | · | ? | – | ? | 20.6µM | ·
O=C(c1cc2c(s1)-c1ccccc1OC2)N1CCC2(CC1)OCCO2 | – | – | – | – | 13µM | –
Cc1ccccc1-c1nc(CS(=O)CC(=O)N2CCN(c3cc(Cl)ccc3C)CC2)c(C)o1 (stereo unspecified) | – | ? | – | – | – | –
CCCCCCC(=O)c1c(O)n(-c2ccc(OC)cc2)c(=O)[nH]c1=O (tested in a mixture with another compound) | · | – | – | – | 8.2µM | –
CC[C@@]1(O)C(=O)OCc2c1cc1n(c2=O)Cc2cc3ccccc3nc2-1 | 0.0193µM | – | – | ? | – | ·
CSC(=Nc1ccccc1)c1c(O)n(C)c(=O)n(C)c1=O | – | – | – | – | – | –
COc1ccc(-n2nnnc2C(c2ccccc2OC(F)(F)F)N2CCC3(CC2)C(=O)NCN3c2ccccc2)cc1 (stereo unspecified) | ? | 11µM | – | ? | ? | ·
C[C@@H]1CC[C@H]2[C@@H](C)C(=O)O[C@@H]3O[C@@]4(C)CC[C@@H]1[C@]32OO4 | – | – | – | – | ? | –
Cc1ccc(O)c(C(=O)c2cc(C(=O)NCc3ccccc3)c(=O)n(Cc3ccccc3)c2)c1 | – | – | – | – | – | –
COc1ccc(C2C=C(c3ccccc3)Nc3nc(NC(=O)/C=C/c4ccccc4Cl)nn32)cc1 (stereo unspecified) | ? | ? | – | ? | – | –
CC(=O)c1cn(CC(=O)NCCc2c[nH]c3ccccc23)c2ccccc12 | · | – | – | ? | 14.6µM | –
COC(=O)C1=C(c2ccc(OCc3ccccc3)cc2)C[C@@H]2CC[C@H]1N2C(=O)NCCc1ccc(F)cc1 | – | – | – | ? | 16.4µM | ?
CC1Cc2ccccc2CN1 (stereo unspecified) | · | – | – | – | – | ·

Screening data (PubChem)
